PrPC TRFRET: inhibitors of human cell surface prion protein PrPC; hit rate 0.43% among 370,000; inhibition, % at 13.8 µM; TR-FRET read-out; in the data active = inhibition above about 24%; also: 0% = median of the test wells and 100% = reference compound wells
Mtb FBA inh: inhibits M. tuberculosis FBA enzyme | inhibition, % at 1 µM | purified M. tuberculosis FBA, fluorescence read-out | hit rate 2.3% among 360,000 | P9WQA3; in the data active = inhibition above about 27%;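 also: 0% = vehicle and 100% = reference inhibitor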
Target sequence (P9WQA3 whole entry, looked up): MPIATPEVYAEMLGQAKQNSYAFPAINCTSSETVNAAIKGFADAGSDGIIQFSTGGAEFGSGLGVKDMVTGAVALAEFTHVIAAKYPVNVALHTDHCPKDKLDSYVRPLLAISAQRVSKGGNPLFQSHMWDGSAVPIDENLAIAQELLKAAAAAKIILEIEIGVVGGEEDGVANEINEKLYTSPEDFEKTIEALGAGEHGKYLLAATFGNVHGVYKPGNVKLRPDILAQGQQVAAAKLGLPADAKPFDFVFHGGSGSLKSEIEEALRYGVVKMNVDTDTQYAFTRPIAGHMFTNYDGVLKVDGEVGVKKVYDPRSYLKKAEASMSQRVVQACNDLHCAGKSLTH
GDH-TPI inh: GDH-TPI coupled enzyme inhibition counter-screen. AID 588335. hit rate 1.2% among 360,000. inhibition, % at 4.8 µM. GDH-TPI coupled enzyme counterscreen, NADH absorbance; in the data active = inhibition above about 30%;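 also: 0% = DMSO wells and 100% = wells lacking the enzyme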
BH1578 lux ind: quorum light induction in luxS cqsA deficient V. cholerae | V. cholerae BH1578 lux reporter, luminescence, 6 h | activation, % at 18.7 µM | hit rate 0.16% among 350,000; in the data active = activation mostly above about 9.7%, no sharp cut-off
3CLpro inhibitor: SARS-CoV 3CLpro protease inhibition; P0C6X7; recombinant SARS-CoV 3CLpro, quenched FRET peptide cleavage; hit rate 0.14% among 290,000; inhibition, % at 6 µM; in the data active = inhibition above about 12%
Starred values were filed as active, the others as inactive; i = inactive; . = no result shown; + = active, no number. Hits are enriched below; roughly 3.9% of the tested compounds scored in any of these assays.

SMILES	PrPC TRFRET	Mtb FBA inh	GDH-TPI inh	BH1578 lux ind	3CLpro inhibitor
C/C(=N\NC(=O)c1ccc([N+](=O)[O-])cc1)c1cc2ccccc2oc1=O	-15	-1	32*	0	2
CCCN1CCCCC(NC(C)=O)C1=O (stereo not drawn)	-3	.	.	.	.
COc1ccc(C(=O)Oc2ccc3ccc(=O)oc3c2)cc1	-3	9	0	1	-1
Cn1cc(/C=N/NC(=O)c2ccc(C#N)cc2F)c2ccccc21	5	0	18	-1	-9
Cc1ccc(NC(=O)CN2C(=O)N/C(=C\c3ccco3)C2=O)cc1	-10	-2	34*	-2	.
CC(C)OC(=O)C1C2C=CC3(CN(C(C)c4ccc(Br)cc4)C(=O)C13)O2 (stereo not drawn)	-3	3	0	1	-1
Cc1ccc(-c2nc3cc(N)ccc3o2)cc1Br	0	1	9	i	-2
O=C(N/N=C/C=C/c1ccc2c(c1)OCO2)C(O)c1ccccc1 (stereo not drawn)	3	2	56*	0	-4
COc1ccc(-c2c(NC(C)=O)n(C)c3ccccc3c2=O)cc1	-5	26	36*	1	0
CC(C)(C)c1cc(C(F)(F)F)c(C#N)c(=O)[nH]1	7	120*	5	1	-1
CCS(=O)(=O)c1ccc(O)c(NC(=O)/C=C/c2ccc(Cl)cc2)c1	-6	-3	34*	-1	5
COc1ccc(NC(=O)CSc2nnc(-c3n[nH]c4c3CCC4)n2N)cc1OC	-8	.	.	.	.
Cc1ccc(/C=N/n2c(-c3ccccc3)n[nH]c2=S)cc1	-4	-1	-1	-1	1
O=C(NCc1cn(-c2ccccc2)nc1-c1ccc(F)cc1)c1cccc([N+](=O)[O-])c1	12	-1	8	0	4
O=C(NCc1ccccc1)[C@@H]1CCCN1C(=O)[C@H]1CCCN1C(=O)C1CCCCC1	3	.	.	.	.
COc1ccc(/C=C/C(=O)NC(=S)NNC(=O)c2ccco2)cc1	-11	12	41*	1	2
Cc1ccc(S(=O)(=O)NC(C(=O)Oc2ccc3ccc(=O)oc3c2)c2ccccc2)cc1 (stereo not drawn)	0	+	25	0	5
CCCCSCc1nc2nc(Cl)c(Cl)nc2[nH]1	-1	-3	35*	i	.
COc1cccc(C=C2SC(=S)NC2=O)c1	3	-2	31*	i	.
COc1ccc(/C=C(/C(=O)c2cccs2)N2C=CC=CC2=C(C#N)C#N)cc1	-20	6	14	0	-1
COc1ccc(CCN2C(=S)N(C)C(=O)C2CC(=O)Nc2ccc(OC)cc2)cc1 (stereo not drawn)	1	-1	7	i	6
CCOC(=O)c1cc2c(=O)n3ccccc3nc2n(CCCOC)c1=NC(=O)C(C)(C)C	-19	+	16	12	1
C[N+](C)(C)CCC(=O)N1C/C(=C/c2ccccc2)C(=O)/C(=C\c2ccccc2)C1	-3	0	41*	i	.
COc1ccc(C(=O)Nc2nnc(S(=O)(=O)N3CCCCCC3)s2)cc1OC	6	4	47*	0	1
Cn1c(C(=O)OCC(=O)NCc2ccc(F)cc2)cc2occc21	8	2	-6	1	.
SMILES	PrPC TRFRET	Mtb FBA inh	GDH-TPI inh	BH1578 lux ind	3CLpro inhibitor
CC(=O)N1CCN(c2nc(-c3ccco3)c3c(c2C#N)CC(C)(C)SC3)CC1	-7	2	5	i	-3
Cn1c(NN)nc2ccccc2c1=O	-3	5	4	i	-5
CN(C)CCNc1oc(COc2cccc(Cl)c2)nc1C#N	-3	2	-1	0	-5
Cc1cccc(Nc2nc(NCCCN3CCOCC3)nc(N)c2[N+](=O)[O-])c1	-10	-5	64*	0	4
CCOC(=O)Nc1ccc(C(=O)Oc2ccccc2)c(O)c1	-5	3	4	i	-7
CCn1c(SCC(=O)O)nnc1-c1ccc(S(=O)(=O)N2CCCC2)cc1	-10	6	-5	0	-1
CC1(C)CC(=O)c2sc(NC(=O)C3COc4ccccc4O3)nc2C1 (stereo not drawn)	0	2	34*	-1	-3
CCOc1cccc2sc(=NC(=O)c3ccco3)n(CC(=O)OC)c12	0	9	81*	i	-1
Cc1ccc(C(=O)N(c2ccccc2)C2CC(C)N(C(=O)c3ccco3)c3ccccc32)cc1 (stereo not drawn)	8	0	-3	i	2
O=C1CCN(Cc2ccc(O)cc2)CCN1CCO	-8	1	34*	-2	-4
